Among all 77,000 compounds or so, about 4,600 (6%) were called active. About 1% were inconclusive and are not listed. This is one part of a sample in which actives are shown more often than they occur.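 The calls were made as follows: active = mean inhibition above about 93%, with at least 55% of replicates each passing it (limit read from the data, passing the limit was not always enough); inconclusive = only one of those two conditions holds; inactive = neither condition holds.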

The results in this text go back to PubChem BioAssay AID624255 (Broad Institute, 2012).

The nature of this assay: T. cruzi intracellular proliferation inhibitors, primary screen, cell-based, beta-gal Tulahuen parasites, NIH3T3 host, luminescence (AID 624255). The settings on record: T. cruzi beta-gal in NIH3T3, GalScreen luminescence, 90 h; at 8.34 µM; stronger effect = higher value.
Regarding `CC(C)CC#Cc1ccc2c(c1)O[C@@H](CN(C)C(=O)Nc1ccccc1F)[C@@H](C)CN([C@@H](C)CO)S2(=O)=O`, the inhibition – broadly, the drop in the measured response relative to a control, in per cent – is 83.3% (inactive).

For `COc1ccc(NC(=O)Nc2ccc3c(c2)C(=O)N([C@H](C)CO)C[C@H](C)[C@@H](CN(C)S(=O)(=O)c2ccc(OC)cc2)OCCCC[C@H](C)O3)cc1`, the inhibition was -12% (inactive).

For the compound `COc1ccc(S(=O)(=O)Nc2ccc3c(c2)C(=O)N([C@H](C)CO)C[C@@H](C)[C@@H](CN(C)CC2CCCCC2)OCCCC[C@@H](C)O3)cc1`, the inhibition was 110% (active).

As to `CC(C)C#Cc1ccc2c(c1)O[C@H](CN(C)Cc1ccccn1)[C@H](C)CN([C@H](C)CO)S2(=O)=O`, the inhibition is 57.8% (inactive).

Consider `N#Cc1cccc(-c2ccc([C@H]3[C@@H](CO)N4CCCCN(C(=O)Nc5ccccc5)C[C@H]34)cc2)c1`, for which the inhibition was 75.3% (inactive).

Turning to `COc1ccc(-c2ccc([C@H]3[C@H]4CN(C(=O)c5ccc6c(c5)OCO6)CCCCN4[C@H]3CO)cc2)cc1`, the inhibition was 117% (active).

On to `COCC#Cc1ccc2c(c1)O[C@@H](CN(C)Cc1cccnc1)[C@@H](C)CN([C@H](C)CO)S2(=O)=O`, for which the inhibition was 70% (inactive).

With `CCN1[C@@H]2c3ccc(C4=CCCC4)c(=O)n3C[C@@H]2[C@@H](CO)[C@@H]1C(=O)NCc1ccccn1`, the inhibition is 26.1% (inactive).

As to `CCNC(=O)C[C@@H]1CC[C@H]2[C@@H](COc3ccc(NC(=O)c4ccccc4Cl)cc3C(=O)N2C)O1`, the inhibition is 1.97% (inactive).

Turning to `C[C@H]1CCCCO[C@@H](CN(C)Cc2ccc3c(c2)OCO3)[C@@H](C)CN([C@@H](C)CO)C(=O)c2cc(NS(=O)(=O)c3ccc(F)cc3)ccc2O1`, the inhibition was 73.3% (inactive).

As for `CN1c2ccc(C#Cc3cccnc3)cc2[C@@H]2[C@@H](CCN2S(=O)(=O)c2ccccc2)[C@H]1CO`, the inhibition was 89.6% (inactive).

Turning to `C[C@@H]1CCCCO[C@H](CN(C)CC2CCCCC2)[C@H](C)CN([C@H](C)CO)C(=O)c2cc(NC(=O)Nc3ccc(F)cc3)ccc2O1`, the inhibition was 71.7% (inactive).

Take `C[C@@H]1CN([C@@H](C)CO)C(=O)Cc2cc(NS(=O)(=O)c3ccc(Cl)cc3)ccc2O[C@H]1CN(C)Cc1ccc(C(F)(F)F)cc1`: the inhibition was -1.87% (inactive).

For `CO[C@H]1CN(C)C(=O)c2ccc(NC(C)=O)cc2OC[C@H](C)N(C(=O)c2ccccc2)C[C@H]1C`, the inhibition was -19.6% (inactive).

With `O=C(c1cccnc1)N1C[C@H]2[C@@H](c3ccccc31)[C@H](CO)N2C(=O)C1CCCCC1`, the inhibition is 19.5% (inactive).

`Cc1ccccc1S(=O)(=O)N1CC[C@H]2[C@H](CO)Nc3ccc(-c4cccc(F)c4)cc3[C@H]21`: the inhibition is 100% (active).

Turning to `CCC(=O)N1CCCCN2[C@H](C1)[C@@H](c1ccc(C#CCOC)cc1)[C@@H]2CO`, the inhibition was 14% (inactive).

For `O=C(NCc1ccccc1Cl)[C@H]1[C@H](CO)[C@H]2Cn3c(cccc3=O)[C@H]2N1C(=O)C1CCC1`, the inhibition was 19.3% (inactive).

As to `Cc1ccc(S(=O)(=O)N2C[C@H](O)COC[C@@H]3O[C@@H](CC(=O)NCC4CCCCC4)CC[C@H]32)cc1`, the inhibition was 5.15% (inactive).

Turning to `CC(C)CC#Cc1ccc2c(c1)O[C@H](CN(C)Cc1cccnc1)[C@H](C)CN([C@@H](C)CO)S2(=O)=O`, the inhibition is 103% (active).

As for `COc1cccc(S(=O)(=O)Nc2ccc3c(c2)[C@H]2C[C@H](CC(=O)N4CCCCC4)O[C@@H](CO)[C@H]2O3)c1`, the inhibition is 32.8% (inactive).

Turning to `Cc1noc(C)c1NC(=O)N(C)C[C@H]1OCCCC[C@H](C)Oc2ccc(NC(=O)Nc3ccccc3)cc2C(=O)N([C@H](C)CO)C[C@@H]1C`, the inhibition is -11.2% (inactive).

With `CCS(=O)(=O)Nc1ccc2c(c1)C(=O)N(C)[C@H]1CC[C@H](CC(=O)Nc3ccccc3)O[C@@H]1CO2`, the inhibition was 49.6% (inactive).

As to `CC(C)CC#Cc1cnc2c(c1)C(=O)N([C@H](C)CO)C[C@H](C)[C@H](CN(C)C(=O)Nc1ccccc1F)O2`, the inhibition is 53.1% (inactive).

For `COc1ccc(C#Cc2cnc3c(c2)C(=O)N([C@H](C)CO)C[C@H](C)[C@@H](CN(C)C)O3)cc1`, the inhibition was 29.3% (inactive).

Consider `Cn1cnc(S(=O)(=O)N2CCCCN3[C@H](CO)[C@@H](c4ccc(-c5ccc(F)cc5)cc4)[C@@H]3C2)c1`, for which the inhibition was 11.8% (inactive).

For `C[C@H](CO)N1C[C@H](C)[C@@H](CN(C)C(=O)Nc2ccnc(N3CCOCC3)c2)OCc2ccccc2-c2ccccc2C1=O`, the inhibition was 113% (active).

Regarding `CCCNC(=O)N1[C@@H]2c3ccc(-c4ccccc4OC)c(=O)n3C[C@H]1[C@H](CO)[C@H]2C(=O)N(C)C`, the inhibition was 1.54% (inactive).

For the compound `O=C(Cc1ccccn1)NCC[C@H]1CC[C@H](NS(=O)(=O)c2ccccc2)[C@@H](CO)O1`, the inhibition was 44.9% (inactive).

Turning to `COCC#Cc1ccc([C@@H]2[C@H](CO)N3CCCCN(C(=O)CN(C)C)C[C@@H]23)cc1`, the inhibition is 107% (active).

As to `Cn1cnc(S(=O)(=O)N2C[C@H](O)COC[C@@H]3O[C@H](CC(=O)NC4CCCC4)CC[C@H]32)c1`, the inhibition is 5.65% (inactive).

As for `O=C(C[C@H]1CC[C@@H](NC(=O)c2ccncc2)[C@@H](CO)O1)Nc1ccccc1`, the inhibition is 19.5% (inactive).

`C[C@@H]1CN([C@H](C)CO)S(=O)(=O)c2ccc(-c3ccncc3)cc2O[C@@H]1CN(C)C(=O)Nc1ccc(C(F)(F)F)cc1`: the inhibition was 82.6% (inactive).

Turning to `CCCNC(=O)C[C@H]1C[C@@H]2c3cc(NS(=O)(=O)c4cccc(OC)c4)ccc3O[C@@H]2[C@@H](CO)O1`, the inhibition is -11.6% (inactive).

For `CN(C)CC#Cc1ccc([C@H]2[C@H]3CN(S(=O)(=O)c4ccccc4F)CCCCN3[C@H]2CO)cc1`, the inhibition is 106% (active).

On to `CCNC(=O)Nc1ccc2c(c1)C(=O)N(C)[C@H]1CC[C@@H](CC(=O)N[C@H](C)c3ccccc3)O[C@@H]1CO2`, for which the inhibition was 13.7% (inactive).

As to `COc1cccc(S(=O)(=O)Nc2ccc3c(c2)[C@@H]2C[C@@H](CC(=O)NCc4ccc(Cl)cc4)O[C@H](CO)[C@@H]2O3)c1`, the inhibition was 32.2% (inactive).

In the case of `C[C@H](CO)N1C[C@H](C)[C@H](CN(C)C(=O)C2CCCCC2)Oc2ncc(C#Cc3cccc(F)c3)cc2C1=O`, the inhibition was 120% (active).

Take `C[C@H]1CCCCO[C@@H](CN(C)Cc2ccc(C(F)(F)F)cc2)[C@@H](C)CN([C@@H](C)CO)C(=O)c2cc(NC(=O)Nc3ccccc3)ccc2O1`: the inhibition is 73.3% (inactive).

With `CN1C(=O)c2cc(NC(=O)c3cnccn3)ccc2OC[C@@H]2O[C@H](CC(=O)O)CC[C@@H]21`, the inhibition was 8.56% (inactive).
